A short description of experiment [1]: NCI Yeast Anticancer Drug Screen. Data for the rad50 strain (AID 155).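 Also: 0% = growth of vehicle-only cultures of the same strain.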 Particulars: S. cerevisiae rad50 strain growth inhibition, hits give high values. The essentials: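 Growth of the mutant yeast was measured after compound exposure and referenced to vehicle-treated cultures.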
Experiment [2] is described as follows: NCI Yeast Anticancer Drug Screen. Data for the mec2-1 strain (AID 157). Particulars: S. cerevisiae mec2-1 strain, hits give high values. An outline of the steps: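 Each compound was tested on mec2-1 yeast, a strain altered in DNA damage repair or cell cycle control. Growth inhibition is reported relative to vehicle.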
Experiment [3] in a line: NCI Yeast Anticancer Drug Screen. Data for the sgs1 mgt1 strain (AID 161).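 Also: 0% = growth of cultures given vehicle only.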 Particulars: S. cerevisiae sgs1 mgt1 strain, hits give high values. An outline of the steps: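 Mutant yeast exposed to compound; growth scored against vehicle-only wells.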
Experiment [4] can be described thus: NCI Yeast Anticancer Drug Screen. Data for the cln2 rad14 strain (AID 165).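 Also: 0% = growth equal to vehicle treated cultures.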 Particulars: S. cerevisiae cln2 rad14 strain, hits give high values. The essentials:
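Test compounds were added to cln2 rad14 yeast cultures; inhibition of growth was then determined by comparison with vehicle treatment.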

A short description of experiment [5]: NCI Yeast Anticancer Drug Screen. Data for the bub3 strain (AID 167). Particulars: S. cerevisiae bub3 mutant strain, hits give high values. The essentials:
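Whole-cell yeast assay. The mutant strain was incubated with compounds, and growth inhibition was determined by comparison with vehicle-treated cells.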

Experiment [6] is described as follows: NCI Yeast Anticancer Drug Screen. Data for the mlh1 rad18 strain (AID 175). Particulars: S. cerevisiae mlh1 rad18 strain growth inhibition, hits give high values. An outline of the steps:
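Inhibition values reflect reduced growth of mutant yeast versus vehicle-treated controls following compound exposure; the mutations affect DNA damage repair.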

[7] abbreviates: at 5.0 µM (retest, dose inferred, filed as 0.5).
Setting [8] is: at 50.0 µM (retest, dose inferred, filed as 5.0).

Compounds without any hit were thinned out: in the full panel of roughly 79,000, 15% have a hit. A number with no mark means an inactive call. Calls of active or inactive are those of the source. Rule as the data show it: active = growth inhibition above about 70%; inactive = the rest.

`COc1ccc(C2COc3cc(OC(C)=O)c(OC(C)=O)cc3C2)cc1` (configuration not stated): the growth inhibition in experiment [1] (setting [7]) was -1%; in experiment [1] (setting [8]) it was 93% (active); in experiment [1] (at 50.0 µM) it was 96.1% (active); in experiment [2] (setting [7]), 2%; in experiment [2] (setting [8]), 95% (active); in experiment [2] (at 50.0 µM), 95.9% (active). Moreover, the growth inhibition is 1% in experiment [3] (setting [7]); 93% (active) in experiment [3] (setting [8]); 95% (active) in experiment [3] (at 50.0 µM); 4% in experiment [4] (setting [7]); 93% (active) in experiment [4] (setting [8]); 94.9% (active) in experiment [4] (at 50.0 µM). For the same molecule, the growth inhibition in experiment [5] (setting [7]) is 24%; in experiment [5] (setting [8]) it was 96% (active); in experiment [5] (at 50.0 µM) it was 97.1% (active); in experiment [6] (setting [7]), -3%; in experiment [6] (setting [8]) it was 94% (active); in experiment [6] (at 50.0 µM), 96.6% (active).

In the case of `Cc1[nH]c2ccccc2c1-c1ccccc1`, the growth inhibition in experiment [1] (setting [7]) was -126%; in experiment [1] (setting [8]), 98% (active); in experiment [1] (at 50.0 µM) it was 99.5% (active); in experiment [2] (setting [7]), -48%; in experiment [2] (setting [8]), 99% (active); in experiment [2] (at 50.0 µM) it was 99.6% (active). Moreover, the growth inhibition is -65% in experiment [3] (setting [7]); 98% (active) in experiment [3] (setting [8]); 99.5% (active) in experiment [3] (at 50.0 µM); -53% in experiment [4] (setting [7]); 99% (active) in experiment [4] (setting [8]); 99% (active) in experiment [4] (at 50.0 µM). In addition, the growth inhibition in experiment [5] (setting [7]) was -62%; in experiment [5] (setting [8]), 98% (active); in experiment [5] (at 50.0 µM) it was 99.4% (active); in experiment [6] (setting [7]) it was -122%; in experiment [6] (setting [8]), 98% (active); in experiment [6] (at 50.0 µM), 99.5% (active).

As to `O=C(CCC(NC(=O)OCc1ccccc1)C(=O)OCc1ccccc1)NC(CSCc1ccccc1)C(=O)NCC(=O)Oc1c(Cl)c(Cl)c(Cl)c(Cl)c1Cl` (configuration not stated), the growth inhibition in experiment [1] (setting [7]) is 8%; in experiment [1] (setting [8]) it was 51%; in experiment [1] (at 50.0 µM) it was 31%; in experiment [2] (setting [7]) it was 9%; in experiment [2] (setting [8]), 32%; in experiment [2] (at 50.0 µM) it was 28.8%. Moreover, the growth inhibition in experiment [3] (setting [7]) was 7%; in experiment [3] (setting [8]), 35%; in experiment [3] (at 50.0 µM) it was 64.2%; in experiment [4] (setting [7]), -7%; in experiment [4] (setting [8]), 48%; in experiment [4] (at 50.0 µM), 45%. Also, the growth inhibition is 3% in experiment [5] (setting [7]); 59% in experiment [5] (setting [8]); 18.8% in experiment [5] (at 50.0 µM); 8% in experiment [6] (setting [7]); 54% in experiment [6] (setting [8]); 60.7% in experiment [6] (at 50.0 µM).

`Nc1ccc2c(c1)CN1C(=O)c3ccccc3C1=N2`: the growth inhibition in experiment [1] (setting [7]) was 24%; in experiment [1] (setting [8]), 54%; in experiment [1] (at 50.0 µM), 67.3%; in experiment [2] (setting [7]), 8%; in experiment [2] (setting [8]) it was 22%; in experiment [2] (at 50.0 µM), 34.6%. Moreover, the growth inhibition in experiment [3] (setting [7]) was -3%; in experiment [3] (setting [8]), 12%; in experiment [3] (at 50.0 µM) it was 5.55%; in experiment [4] (setting [7]), 23%; in experiment [4] (setting [8]), 18%; in experiment [4] (at 50.0 µM), 36.6%. For the same molecule, the growth inhibition was 3% in experiment [5] (setting [7]); 19% in experiment [5] (setting [8]); 22.4% in experiment [5] (at 50.0 µM); 11% in experiment [6] (setting [7]); 19% in experiment [6] (setting [8]); 46% in experiment [6] (at 50.0 µM).

Take `O=C(c1ccc(Br)cc1)C1OC12C(=O)Nc1ccccc12` (configuration not stated): the growth inhibition in experiment [1] (setting [7]) is 46%; in experiment [1] (setting [8]) it was 99% (active); in experiment [1] (at 50.0 µM) it was 99.7% (active); in experiment [2] (setting [7]), 99% (active); in experiment [2] (setting [8]), 99% (active); in experiment [2] (at 50.0 µM), 99.7% (active). The growth inhibition in experiment [3] (setting [7]) was 84% (active); in experiment [3] (setting [8]) it was 100% (active); in experiment [3] (at 50.0 µM) it was 99.7% (active); in experiment [4] (setting [7]), 49%; in experiment [4] (setting [8]), 99% (active); in experiment [4] (at 50.0 µM), 99.1% (active). Moreover, the growth inhibition in experiment [5] (setting [7]) was 99% (active); in experiment [5] (setting [8]) it was 99% (active); in experiment [5] (at 50.0 µM) it was 99.6% (active); in experiment [6] (setting [7]), 99% (active); in experiment [6] (setting [8]) it was 99% (active); in experiment [6] (at 50.0 µM), 99.5% (active).

In the case of `CCC(=O)OC1=C(Cl)C(=O)c2ccccc2C1=O`, the growth inhibition is 2% in experiment [1] (setting [7]); 98% (active) in experiment [1] (setting [8]); 71.8% (active) in experiment [1] (at 50.0 µM); 4% in experiment [2] (setting [7]); 99% (active) in experiment [2] (setting [8]); 27.2% in experiment [2] (at 50.0 µM). For the same molecule, the growth inhibition was 9% in experiment [3] (setting [7]); 99% (active) in experiment [3] (setting [8]); 63.8% in experiment [3] (at 50.0 µM); 2% in experiment [4] (setting [7]); 98% (active) in experiment [4] (setting [8]); 0.15% in experiment [4] (at 50.0 µM). In addition, the growth inhibition in experiment [5] (setting [7]) was 6%; in experiment [5] (setting [8]), 99% (active); in experiment [5] (at 50.0 µM) it was 34.5%; in experiment [6] (setting [7]), 14%; in experiment [6] (setting [8]) it was 98% (active); in experiment [6] (at 50.0 µM) it was 55.4%.

In the case of `CCN(CC)CCN(C)c1ccc(CO)c2c1C(=O)c1ccccc1S2=O` (configuration not stated), the growth inhibition in experiment [1] (setting [7]) is 5%; in experiment [1] (setting [8]) it was 74% (active); in experiment [1] (at 50.0 µM), 95.8% (active); in experiment [2] (setting [7]), -3%; in experiment [2] (setting [8]), 28%; in experiment [2] (at 50.0 µM), 60.9%. Besides, the growth inhibition in experiment [3] (setting [7]) is -5%; in experiment [3] (setting [8]), 78% (active); in experiment [3] (at 50.0 µM), 96.3% (active); in experiment [4] (setting [7]), 2%; in experiment [4] (setting [8]) it was 23%; in experiment [4] (at 50.0 µM) it was 33.5%. Moreover, the growth inhibition was 2% in experiment [5] (setting [7]); 9% in experiment [5] (setting [8]); 82.4% (active) in experiment [5] (at 50.0 µM); -1% in experiment [6] (setting [7]); 73% (active) in experiment [6] (setting [8]); 97.9% (active) in experiment [6] (at 50.0 µM).

`COC(=O)CCCCCCCCCCC(=O)O`: the growth inhibition is -3% in experiment [1] (setting [7]); -4% in experiment [1] (setting [8]); 2.45% in experiment [1] (at 50.0 µM); -1% in experiment [2] (setting [7]); -2% in experiment [2] (setting [8]); -11.6% in experiment [2] (at 50.0 µM). Moreover, the growth inhibition was -2% in experiment [3] (setting [7]); 4% in experiment [3] (setting [8]); -9.55% in experiment [3] (at 50.0 µM); -9% in experiment [4] (setting [7]); -4% in experiment [4] (setting [8]); -4.75% in experiment [4] (at 50.0 µM). For the same molecule, the growth inhibition in experiment [5] (setting [7]) is -4%; in experiment [5] (setting [8]), -9%; in experiment [5] (at 50.0 µM), 38.6%; in experiment [6] (setting [7]) it was -2%; in experiment [6] (setting [8]) it was 2%; in experiment [6] (at 50.0 µM), -6.6%.

In the case of `COC(=O)c1ccc(SCCC(=O)CCl)cc1`, the growth inhibition in experiment [1] (setting [7]) is 23%; in experiment [1] (setting [8]), 99% (active); in experiment [1] (at 50.0 µM), 99.3% (active); in experiment [2] (setting [7]), 25%; in experiment [2] (setting [8]), 99% (active); in experiment [2] (at 50.0 µM), 99.2% (active). For the same molecule, the growth inhibition was 24% in experiment [3] (setting [7]); 99% (active) in experiment [3] (setting [8]); 99% (active) in experiment [3] (at 50.0 µM); 14% in experiment [4] (setting [7]); 99% (active) in experiment [4] (setting [8]); 98.7% (active) in experiment [4] (at 50.0 µM). Moreover, the growth inhibition in experiment [5] (setting [7]) is 38%; in experiment [5] (setting [8]), 99% (active); in experiment [5] (at 50.0 µM) it was 99.4% (active); in experiment [6] (setting [7]), 27%; in experiment [6] (setting [8]), 99% (active); in experiment [6] (at 50.0 µM), 99% (active).

Source of the values: PubChem BioAssay (NCI).
